Binding signal data for one sequence are collected here from paper PMC7862700, “An all-to-all approach to the identification of sequence-specific readers for epigenetic DNA modifications on cytosine”.

Holding throughout (test): DAPPL (digital affinity profiling via proximity ligation, sequencing); 10 mM Tris-HCl pH 7.5, 50 mM NaCl, 1 mM DTT, 4% glycerol, room temperature, 30 min; GST-TFs on glutathione beads, 16-mer random dsDNA library, 0.1% formaldehyde crosslink after washing; high values mean tight binding
What all share (settings): protein: recombinant; tags: N-terminal GST; dsDNA, one strand shown

One test has as its target T1, ELK1 (Homo sapiens, UniProt P19419 1-428).
T1 sequence: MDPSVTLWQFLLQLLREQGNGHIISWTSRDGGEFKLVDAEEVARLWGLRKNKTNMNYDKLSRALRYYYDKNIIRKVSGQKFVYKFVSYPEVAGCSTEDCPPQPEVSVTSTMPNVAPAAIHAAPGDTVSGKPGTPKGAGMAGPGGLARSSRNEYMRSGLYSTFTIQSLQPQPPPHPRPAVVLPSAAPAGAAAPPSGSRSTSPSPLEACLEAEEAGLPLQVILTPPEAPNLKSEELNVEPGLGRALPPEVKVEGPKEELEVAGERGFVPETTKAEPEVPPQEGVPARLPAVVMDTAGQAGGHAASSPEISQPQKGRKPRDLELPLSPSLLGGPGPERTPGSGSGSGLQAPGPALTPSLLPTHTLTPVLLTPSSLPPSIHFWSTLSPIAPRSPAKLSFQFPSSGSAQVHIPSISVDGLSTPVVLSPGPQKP
The method in brief:
(§1)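 Beads coated with glutathione captured GST-fused human transcription factors that had been expressed in yeast, and the factors were then given DNA barcodes and pooled with a tag-only sample. The pools were incubated with 200 nmole of a random double-stranded 16-mer DNA library in Tris/NaCl/DTT/glycerol buffer for 30 min at room temperature, washed, crosslinked with 0.1% formaldehyde and proximity-ligated with BsaI/T4 ligase at 37 °C for 1 h. PCR amplification and Illumina NextSeq500 sequencing came last. Binding signal is each hexamer's read frequency for a factor divided by its frequency for the tag-only sample.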

A further test deals with T2, GABPA (Homo sapiens, UniProt Q06546 1-454).
T2 sequence: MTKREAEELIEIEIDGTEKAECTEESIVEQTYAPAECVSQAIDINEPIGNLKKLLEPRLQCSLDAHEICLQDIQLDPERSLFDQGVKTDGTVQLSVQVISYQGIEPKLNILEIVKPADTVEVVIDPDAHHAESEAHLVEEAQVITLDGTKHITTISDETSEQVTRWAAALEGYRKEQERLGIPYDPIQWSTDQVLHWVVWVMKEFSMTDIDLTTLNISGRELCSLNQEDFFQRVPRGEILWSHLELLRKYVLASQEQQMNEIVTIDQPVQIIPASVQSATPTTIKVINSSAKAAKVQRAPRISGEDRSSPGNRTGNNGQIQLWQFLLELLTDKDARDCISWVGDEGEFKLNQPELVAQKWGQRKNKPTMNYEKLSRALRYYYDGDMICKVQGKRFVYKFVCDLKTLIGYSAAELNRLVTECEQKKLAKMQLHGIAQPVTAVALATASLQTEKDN
The method in brief:
as §1

Another test concerns the target T3, ERG (Homo sapiens, UniProt P11308 1-479).
T3 sequence: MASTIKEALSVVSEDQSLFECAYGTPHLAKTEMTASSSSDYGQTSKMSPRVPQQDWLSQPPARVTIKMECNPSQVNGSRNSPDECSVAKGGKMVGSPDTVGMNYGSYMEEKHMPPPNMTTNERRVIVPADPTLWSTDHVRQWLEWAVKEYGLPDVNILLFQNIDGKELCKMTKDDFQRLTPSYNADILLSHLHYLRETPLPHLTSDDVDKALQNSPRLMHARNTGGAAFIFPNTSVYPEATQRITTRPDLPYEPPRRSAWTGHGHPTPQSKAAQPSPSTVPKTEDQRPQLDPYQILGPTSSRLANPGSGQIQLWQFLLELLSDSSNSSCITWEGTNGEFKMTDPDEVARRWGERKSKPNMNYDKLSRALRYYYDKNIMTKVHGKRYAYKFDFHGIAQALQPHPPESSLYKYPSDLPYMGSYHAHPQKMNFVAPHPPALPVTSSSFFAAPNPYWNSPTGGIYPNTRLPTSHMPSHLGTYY
A digest of the protocol:
as §1

The target of a further test is ELF1 (Homo sapiens, UniProt P32519 1-619). The method in brief: as §1
Chain of ELF1 (P32519 whole entry): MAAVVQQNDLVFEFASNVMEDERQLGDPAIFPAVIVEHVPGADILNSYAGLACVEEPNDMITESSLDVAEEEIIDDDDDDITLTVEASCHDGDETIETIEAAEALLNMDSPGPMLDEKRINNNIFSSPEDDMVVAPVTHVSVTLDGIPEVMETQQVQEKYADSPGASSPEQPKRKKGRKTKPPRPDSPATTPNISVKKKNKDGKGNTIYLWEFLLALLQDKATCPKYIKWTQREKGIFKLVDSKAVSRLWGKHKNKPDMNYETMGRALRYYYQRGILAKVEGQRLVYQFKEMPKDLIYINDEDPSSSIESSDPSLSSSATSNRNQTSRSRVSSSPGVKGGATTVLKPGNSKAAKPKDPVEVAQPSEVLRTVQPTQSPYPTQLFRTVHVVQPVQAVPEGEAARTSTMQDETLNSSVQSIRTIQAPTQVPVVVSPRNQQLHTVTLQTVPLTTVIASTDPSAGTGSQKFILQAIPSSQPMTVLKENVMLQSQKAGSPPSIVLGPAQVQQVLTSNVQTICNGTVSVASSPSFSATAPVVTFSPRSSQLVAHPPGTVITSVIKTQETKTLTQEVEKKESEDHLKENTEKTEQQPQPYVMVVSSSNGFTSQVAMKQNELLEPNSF
For another test, the target named is T4, EHF (Homo sapiens, UniProt Q9NZC4 1-300).
T4 sequence: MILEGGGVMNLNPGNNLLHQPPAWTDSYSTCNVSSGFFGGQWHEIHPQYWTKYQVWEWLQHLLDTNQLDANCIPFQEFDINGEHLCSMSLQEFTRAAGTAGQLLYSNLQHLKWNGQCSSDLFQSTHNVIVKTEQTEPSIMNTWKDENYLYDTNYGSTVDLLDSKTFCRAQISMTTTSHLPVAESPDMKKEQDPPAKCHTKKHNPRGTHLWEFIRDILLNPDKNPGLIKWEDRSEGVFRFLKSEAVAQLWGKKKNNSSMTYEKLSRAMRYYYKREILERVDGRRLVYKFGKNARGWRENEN
A digest of the protocol:
as §1

The target of a further test is SPI1 (Homo sapiens, UniProt P17947 1-270). The method in brief:
as §1

The target of another test is SPIB (Homo sapiens, UniProt Q01892 1-262). The method in brief:
as §1

The next test addresses T5, FEV (Homo sapiens, UniProt Q99581 1-238).
T5 sequence: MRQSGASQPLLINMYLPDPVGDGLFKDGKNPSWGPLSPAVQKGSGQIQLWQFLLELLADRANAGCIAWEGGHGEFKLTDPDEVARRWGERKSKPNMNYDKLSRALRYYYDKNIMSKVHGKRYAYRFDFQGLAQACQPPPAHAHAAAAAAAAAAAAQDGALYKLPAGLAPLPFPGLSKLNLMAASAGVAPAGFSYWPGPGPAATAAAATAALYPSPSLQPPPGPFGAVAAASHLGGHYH
The method in brief:
as §1

The next test addresses ETV5 (Homo sapiens, UniProt P41161 1-510). The method in brief:
as §1

The next test concerns the target ELF4 (Homo sapiens, UniProt Q99607 1-663). The method in brief:
as §1

A further test addresses T6, ELK4 (Homo sapiens, UniProt P28324-2 1-405).
T6 sequence: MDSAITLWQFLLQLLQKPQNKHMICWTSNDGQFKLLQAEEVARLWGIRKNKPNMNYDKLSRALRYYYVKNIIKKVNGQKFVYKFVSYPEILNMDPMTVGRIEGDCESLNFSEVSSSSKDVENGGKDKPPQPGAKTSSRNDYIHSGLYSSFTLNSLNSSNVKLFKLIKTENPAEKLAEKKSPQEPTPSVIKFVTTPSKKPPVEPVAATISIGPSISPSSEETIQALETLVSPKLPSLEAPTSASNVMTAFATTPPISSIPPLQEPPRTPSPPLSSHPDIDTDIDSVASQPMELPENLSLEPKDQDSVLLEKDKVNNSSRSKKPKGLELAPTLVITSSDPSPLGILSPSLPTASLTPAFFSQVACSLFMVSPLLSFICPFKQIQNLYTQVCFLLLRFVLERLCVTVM
A digest of the protocol: as §1

The target in a further test is T7, ETV2 (Homo sapiens, UniProt O00321 1-342).
T7 sequence: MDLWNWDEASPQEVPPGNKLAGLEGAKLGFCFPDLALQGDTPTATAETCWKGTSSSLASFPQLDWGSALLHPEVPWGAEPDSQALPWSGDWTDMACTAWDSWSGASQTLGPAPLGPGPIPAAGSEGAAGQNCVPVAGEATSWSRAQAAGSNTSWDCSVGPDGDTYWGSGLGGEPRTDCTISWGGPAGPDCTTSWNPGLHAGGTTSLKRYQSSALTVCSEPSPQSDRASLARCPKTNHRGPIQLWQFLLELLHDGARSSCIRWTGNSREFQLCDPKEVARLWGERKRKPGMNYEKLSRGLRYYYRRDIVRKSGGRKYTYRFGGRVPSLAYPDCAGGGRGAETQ
The method in brief: as §1

The next test addresses T8, ERF (Homo sapiens, UniProt P50548 1-548).
T8 sequence: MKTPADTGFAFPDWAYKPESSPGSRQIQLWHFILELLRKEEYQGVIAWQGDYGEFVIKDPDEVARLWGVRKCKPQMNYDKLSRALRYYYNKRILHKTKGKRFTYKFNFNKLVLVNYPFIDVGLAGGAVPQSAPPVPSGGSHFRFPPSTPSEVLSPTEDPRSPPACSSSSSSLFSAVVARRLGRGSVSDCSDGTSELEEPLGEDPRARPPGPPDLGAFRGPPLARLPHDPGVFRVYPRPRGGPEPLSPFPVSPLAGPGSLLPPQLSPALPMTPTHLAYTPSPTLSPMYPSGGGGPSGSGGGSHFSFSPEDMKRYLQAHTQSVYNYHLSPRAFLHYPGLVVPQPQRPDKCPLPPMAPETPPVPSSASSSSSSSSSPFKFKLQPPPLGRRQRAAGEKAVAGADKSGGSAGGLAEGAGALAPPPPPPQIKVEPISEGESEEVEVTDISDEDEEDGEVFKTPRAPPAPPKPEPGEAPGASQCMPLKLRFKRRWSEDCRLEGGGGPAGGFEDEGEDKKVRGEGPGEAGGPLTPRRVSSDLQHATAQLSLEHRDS
The method in brief:
as §1

In another test the target is T9, ETV3L (Homo sapiens, UniProt Q6ZN32 1-361).
T9 sequence: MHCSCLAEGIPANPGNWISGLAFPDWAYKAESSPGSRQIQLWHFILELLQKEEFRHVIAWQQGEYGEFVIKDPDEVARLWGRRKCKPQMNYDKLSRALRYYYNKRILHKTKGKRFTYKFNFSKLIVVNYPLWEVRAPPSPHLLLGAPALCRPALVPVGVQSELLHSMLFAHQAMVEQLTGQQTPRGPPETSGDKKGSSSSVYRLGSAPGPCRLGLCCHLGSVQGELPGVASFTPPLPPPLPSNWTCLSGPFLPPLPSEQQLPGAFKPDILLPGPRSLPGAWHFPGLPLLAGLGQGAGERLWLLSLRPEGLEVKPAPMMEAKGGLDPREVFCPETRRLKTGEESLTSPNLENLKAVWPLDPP
The method in brief: as §1

In another test the target is T10, ETS2 (Homo sapiens, UniProt P15036 1-469).
T10 sequence: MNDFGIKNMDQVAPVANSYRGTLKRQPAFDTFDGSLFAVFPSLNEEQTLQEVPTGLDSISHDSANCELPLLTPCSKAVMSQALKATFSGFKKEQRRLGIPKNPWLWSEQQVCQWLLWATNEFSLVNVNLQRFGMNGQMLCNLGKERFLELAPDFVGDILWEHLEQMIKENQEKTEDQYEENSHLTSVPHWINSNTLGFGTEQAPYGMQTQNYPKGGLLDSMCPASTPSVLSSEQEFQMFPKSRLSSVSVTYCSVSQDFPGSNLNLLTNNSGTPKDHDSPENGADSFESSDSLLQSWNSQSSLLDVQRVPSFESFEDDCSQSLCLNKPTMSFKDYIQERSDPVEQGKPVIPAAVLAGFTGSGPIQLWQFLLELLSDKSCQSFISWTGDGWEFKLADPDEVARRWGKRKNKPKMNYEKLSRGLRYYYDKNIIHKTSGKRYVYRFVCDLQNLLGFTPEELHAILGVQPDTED
A digest of the protocol:
as §1

The target in a further test is T11, SPDEF (Homo sapiens, UniProt O95238 1-335).
T11 sequence: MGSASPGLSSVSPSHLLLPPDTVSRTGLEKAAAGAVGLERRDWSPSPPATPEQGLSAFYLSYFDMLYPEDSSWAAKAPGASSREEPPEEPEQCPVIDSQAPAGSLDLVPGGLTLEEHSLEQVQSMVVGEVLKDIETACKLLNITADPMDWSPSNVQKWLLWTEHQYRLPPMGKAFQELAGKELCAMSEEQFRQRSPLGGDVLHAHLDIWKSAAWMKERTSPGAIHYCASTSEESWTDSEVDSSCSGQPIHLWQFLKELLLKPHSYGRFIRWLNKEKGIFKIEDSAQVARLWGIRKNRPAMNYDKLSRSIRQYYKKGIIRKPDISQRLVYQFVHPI
The method in brief: as §1

For another test, the target named is ETV6 (Homo sapiens, UniProt P41212 1-452). The method in brief: as §1
Chain of ETV6 (P41212 whole entry): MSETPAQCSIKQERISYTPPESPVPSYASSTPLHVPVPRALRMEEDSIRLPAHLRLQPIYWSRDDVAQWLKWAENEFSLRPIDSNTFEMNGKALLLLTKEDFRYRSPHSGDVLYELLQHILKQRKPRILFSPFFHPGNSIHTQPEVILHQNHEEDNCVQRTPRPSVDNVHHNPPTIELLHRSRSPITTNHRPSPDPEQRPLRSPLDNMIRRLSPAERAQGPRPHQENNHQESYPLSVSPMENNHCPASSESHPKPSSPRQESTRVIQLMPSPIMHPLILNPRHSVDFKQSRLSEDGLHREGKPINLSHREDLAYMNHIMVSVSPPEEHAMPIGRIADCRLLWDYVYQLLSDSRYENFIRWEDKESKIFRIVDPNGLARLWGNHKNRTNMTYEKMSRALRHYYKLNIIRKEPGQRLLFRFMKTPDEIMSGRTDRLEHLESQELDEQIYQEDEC

Chain of ELF4 (Q99607 whole entry): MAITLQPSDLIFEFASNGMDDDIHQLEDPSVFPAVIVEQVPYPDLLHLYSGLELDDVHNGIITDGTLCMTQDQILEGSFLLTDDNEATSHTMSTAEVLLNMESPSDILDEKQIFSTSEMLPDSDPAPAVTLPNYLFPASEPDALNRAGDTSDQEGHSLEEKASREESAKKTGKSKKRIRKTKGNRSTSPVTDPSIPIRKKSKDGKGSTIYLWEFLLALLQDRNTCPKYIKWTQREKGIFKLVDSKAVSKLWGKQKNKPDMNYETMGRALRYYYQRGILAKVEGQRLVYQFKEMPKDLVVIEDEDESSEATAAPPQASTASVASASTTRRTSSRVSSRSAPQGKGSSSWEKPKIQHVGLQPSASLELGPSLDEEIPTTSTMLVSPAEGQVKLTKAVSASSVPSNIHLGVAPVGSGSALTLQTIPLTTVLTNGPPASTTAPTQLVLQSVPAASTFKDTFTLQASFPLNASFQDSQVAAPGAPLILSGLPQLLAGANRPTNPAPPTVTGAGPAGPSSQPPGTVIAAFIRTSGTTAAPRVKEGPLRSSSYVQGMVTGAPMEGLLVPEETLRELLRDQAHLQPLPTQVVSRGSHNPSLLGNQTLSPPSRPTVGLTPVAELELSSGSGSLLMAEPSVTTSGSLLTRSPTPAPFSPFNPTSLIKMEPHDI
Chain of SPIB (Q01892 whole entry): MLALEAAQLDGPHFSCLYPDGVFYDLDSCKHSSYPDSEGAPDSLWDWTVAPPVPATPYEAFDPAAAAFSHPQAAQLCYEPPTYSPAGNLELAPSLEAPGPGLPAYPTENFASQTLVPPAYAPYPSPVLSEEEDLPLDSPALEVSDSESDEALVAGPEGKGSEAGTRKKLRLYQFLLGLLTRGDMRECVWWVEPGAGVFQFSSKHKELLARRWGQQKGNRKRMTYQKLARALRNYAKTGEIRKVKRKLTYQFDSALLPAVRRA
Chain of ETV5 (P41161 whole entry): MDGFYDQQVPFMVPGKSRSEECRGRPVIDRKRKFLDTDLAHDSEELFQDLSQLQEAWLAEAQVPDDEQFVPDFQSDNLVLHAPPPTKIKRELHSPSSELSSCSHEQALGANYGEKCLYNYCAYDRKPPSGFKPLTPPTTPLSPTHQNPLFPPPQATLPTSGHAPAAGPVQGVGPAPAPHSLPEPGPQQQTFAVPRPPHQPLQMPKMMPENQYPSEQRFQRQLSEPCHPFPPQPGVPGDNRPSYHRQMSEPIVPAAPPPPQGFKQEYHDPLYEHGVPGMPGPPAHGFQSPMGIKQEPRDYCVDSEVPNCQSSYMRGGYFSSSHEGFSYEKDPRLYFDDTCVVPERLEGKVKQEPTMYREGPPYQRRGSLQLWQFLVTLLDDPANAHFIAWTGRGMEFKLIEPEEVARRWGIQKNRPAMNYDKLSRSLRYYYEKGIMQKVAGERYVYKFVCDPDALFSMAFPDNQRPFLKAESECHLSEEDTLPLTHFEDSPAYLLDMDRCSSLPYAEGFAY

In the case of GCCCAA, the binding signal was 1.08 fold enrichment (6-mer frequency, TF over GST control) with ELK1; 1.14 fold enrichment (6-mer frequency, TF over GST control) with GABPA; 1.06 fold enrichment (6-mer frequency, TF over GST control) with ERG; 1.09 fold enrichment (6-mer frequency, TF over GST control) with ELF1; 1 fold enrichment (6-mer frequency, TF over GST control) with EHF; 1.01 fold enrichment (6-mer frequency, TF over GST control) with SPI1. The binding signal was 1.06 fold enrichment (6-mer frequency, TF over GST control) with SPIB; 1.11 fold enrichment (6-mer frequency, TF over GST control) with FEV; 1.1 fold enrichment (6-mer frequency, TF over GST control) with ETV5; 1.12 fold enrichment (6-mer frequency, TF over GST control) with ELF4; 1.07 fold enrichment (6-mer frequency, TF over GST control) in the test with ELK4; 1.24 fold enrichment (6-mer frequency, TF over GST control) with ETV2. In addition, the binding signal with ERF was 1.08 fold enrichment (6-mer frequency, TF over GST control); with ETV3L it was 1.04 fold enrichment (6-mer frequency, TF over GST control); in the test with ETS2, 1.09 fold enrichment (6-mer frequency, TF over GST control); with SPDEF, 1.08 fold enrichment (6-mer frequency, TF over GST control); in the test with ETV6 it was 1.02 fold enrichment (6-mer frequency, TF over GST control).
